FMDV inh: foot and mouth disease virus antiviral activity | AID 1159524 | Potency, µM (top dose mostly 57.9 µM), inactives show top-dose activity change, negative = inhibition, actives largely listed as inhibitors | FMDV antiviral cell-based qHTS | actives 1.2% (n = 410,000); calls by dose curve; tested in HEK293T cells; note: read-out not given here; potency is the fitted concentration of half-maximal effect; nearly all actives have a fitted effect of over 45% in size
Marburg entry inh: blocks Marburg virus binding to or entry into cells; Potency, µM (doses to about 37.8 µM), without a hit: top-dose activity change, negative = inhibition, hits mostly inhibitors; actives 1.8% (n = 300,000); AID 540276; Marburg virus pseudotyped entry inhibition, cell reporter; calls by dose curve; tested in HEK293 cells; note: potency is the fitted concentration of half-maximal effect
Lassa entry inh: Lassa virus entry inhibition | Potency, µM (titrated, usually from 37.9 µM), inactives show at the highest dose activity change, negative = inhibition, hits mostly inhibitors | AID 540256 | Lassa virus pseudotype entry inhibition, cell reporter | actives 1.2% (n = 300,000); calls by dose curve; tested in HEK293 cells; note: potency is the fitted concentration of half-maximal effect; nearly all actives have a fitted effect of over 50% in size
Vaccinia mCherry: vaccinia inhibition (mCherry reporter) | Vaccinia virus mCherry reporter infection, fluorescence | Potency, µM (titrated, usually from 36.5 µM), for inactives: at the highest dose activity change, negative = inhibition, hits mostly inhibitors | actives 0.63% (n = 310,000) | AID 720579; calls by dose curve; tested in A549 cells; note: potency is the fitted concentration of half-maximal effect; nearly all actives have a fitted effect of over 35% in size
HCMV inh: blocks human cytomegalovirus replication | HFF cells, HCMV-luciferase reporter, 72 h; active compounds read low | activity change, negative = inhibition, % at 57.5 µM | actives 4.5% (n = 410,000); in the data active = activity change below about -60%; inconclusive = no clear call, values can overlap the other calls; inactive = above about -39%
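Human foreskin fibroblasts infected with luciferase-reporter HCMV at MOI 1 PFU/cell, compounds at two doses. Luciferase measured 72 h post infection; normalized to buffer-only basal and Salinomycin (10uM) controls.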
Vaccinia Venus: inhibitors of vaccinia virus (Venus reporter); actives 0.46% (n = 330,000); Potency, µM (titrated, usually from 36.5 µM), for inactives: top-dose activity change, negative = inhibition, hits mostly inhibitors; Vaccinia virus Venus reporter expression, fluorescence; calls by dose curve; tested in A549 cells; note: potency is the fitted concentration of half-maximal effect; nearly all actives have a fitted effect of over 30% in size
The depositor's hits bear a star; [ ] = another dose, or the depositor's remark. Hits are enriched below; roughly 6.5% of the tested compounds scored in any of these assays. % is set by controls: 0 for no effect and ±100 for the full control effect.

How did CCOc1ccc(C(C(=O)NCC2CCCO2)N(C(=O)c2snc(C(N)=O)c2N)c2ccccc2F)cc1 (stereo not drawn) do in these assays?
FMDV inh: 25.6%; Marburg entry inh: inconclusive; Lassa entry inh: 7.08µM*; Vaccinia mCherry: -2.9%; HCMV inh: 11.5; Vaccinia Venus: -12.4%

What do the screens show for `CS(=O)(=O)c1ncc(Cl)c(C(=O)Nc2ccc(N3CCOCC3)cc2)n1`?
Marburg entry inh: inconclusive; Lassa entry inh: inconclusive; Vaccinia mCherry: -1.5%; Vaccinia Venus: -24.6%

What do the screens show for `N=c1oc2ccccc2cc1C(=O)Nc1ccccc1`?
FMDV inh: -45.4%; Marburg entry inh: inconclusive; Lassa entry inh: inconclusive; Vaccinia mCherry: -13.4%; HCMV inh: 88.8; Vaccinia Venus: -0.6%

What do the screens show for `O=C(c1ccc(S(=O)(=O)c2cccc(Cl)c2)c([N+](=O)[O-])c1)N1CCN(Cc2ccccc2)CC1`?
FMDV inh: 11.2µM*; Marburg entry inh: inconclusive; Lassa entry inh: inconclusive; Vaccinia mCherry: -3.2%; HCMV inh: -36.0; Vaccinia Venus: -16.1%

What do the screens show for `Cc1c(C(=O)NCc2cccnc2)oc2ccc(S(=O)(=O)N3CCCCCC3)cc12`?
FMDV inh: -28.7%; Marburg entry inh: -5.7%; Lassa entry inh: -14.6%; HCMV inh: -19.7

Results for CCNC(=O)c1cccc(NC(=O)c2cc(C3CC3)nc3c2cnn3C(C)C)c1 ?
FMDV inh: -8.6%; Marburg entry inh: inconclusive; Lassa entry inh: inconclusive; Vaccinia mCherry: -13.6%; HCMV inh: -13.7; Vaccinia Venus: -3.0%

Results for COc1ccc(S(=O)(=O)n2nc(-n3c(C)ccc3C)c3c(F)cccc32)cc1OC ?
FMDV inh: -25.6%; Marburg entry inh: 8.91µM*; Lassa entry inh: inconclusive; Vaccinia mCherry: -19.8%; HCMV inh: -32.2; Vaccinia Venus: -17.9%

How did Cc1ccc(Cc2c(C)nc3nc(SCC(=O)NCCCN4CCOCC4)nn3c2C)cc1 do in these assays?
FMDV inh: -10.1%; Marburg entry inh: 8.91µM*; Lassa entry inh: -6.8%[46.1 µM]; Vaccinia mCherry: inactive; HCMV inh: -14.8; Vaccinia Venus: 8.6%

Results for Cc1cccc(-c2nc3cc(NC(=O)COc4ccccc4F)ccc3o2)c1 ?
FMDV inh: 20.1%; Marburg entry inh: -2.5%[46.1 µM]; Lassa entry inh: 7.4%[46.1 µM]; Vaccinia mCherry: -7.4%; HCMV inh: 76.6; Vaccinia Venus: -14.5%

Results for COc1ccc(CNC(=O)COC(=O)c2ccc(OCC3CCCO3)cc2)cc1 (stereo not drawn) ?
FMDV inh: -4.7%; HCMV inh: 0.0

What do the screens show for `COc1ccccc1NS(=O)(=O)c1cc(NC(=O)c2ccc(Cl)nc2)ccc1Cl`?
FMDV inh: 10µM*; Marburg entry inh: 8.91µM*; Lassa entry inh: inconclusive; Vaccinia mCherry: -13.9%; HCMV inh: -98.1*; Vaccinia Venus: inconclusive

Results for C[C@@H](NC(=O)/C(C#N)=C/c1ccc(O)c(O)c1)c1ccccc1 ?
FMDV inh: -19.4%; Marburg entry inh: inconclusive; Lassa entry inh: -27.2%; Vaccinia mCherry: inconclusive; HCMV inh: -98.2*; Vaccinia Venus: -13.1%

Results for COc1ccc(-n2c(-c3ccccc3)cc3c2CCCC3=O)cc1 ?
FMDV inh: 0.0%; Marburg entry inh: inconclusive; Lassa entry inh: inconclusive; Vaccinia mCherry: inconclusive; HCMV inh: 8.3; Vaccinia Venus: -25.6%

How did Cc1nn(Cc2ccc(Cl)cc2Cl)c(C)c1NC(=O)c1sc2ccccc2c1Cl do in these assays?
FMDV inh: -28.1%; Marburg entry inh: 2.0%; Lassa entry inh: -14.2%; Vaccinia mCherry: -8.3%; HCMV inh: -29.0; Vaccinia Venus: 1.1%

What do the screens show for `CCOC(=O)C(C)Oc1cccc2c(=O)n(CC(=O)NCCc3ccccc3)ccc12` (stereo not drawn)?
FMDV inh: -17.1%; Vaccinia mCherry: -18.6%; HCMV inh: 0.0; Vaccinia Venus: -19.9%

How did CN(C)c1ccc(/C=C/c2ccc3ccccc3[n+]2C)cc1 do in these assays?
FMDV inh: inconclusive; Marburg entry inh: inconclusive; Lassa entry inh: inconclusive; Vaccinia mCherry: 175.5%; HCMV inh: -99.4*; Vaccinia Venus: 275.1%

How did Cc1ccc(S(=O)(=O)N(C)C)cc1NC(=O)COC(=O)/C=C/c1ccc(F)cc1 do in these assays?
FMDV inh: -14.7%; Marburg entry inh: 12.8%; Lassa entry inh: -2.9%; Vaccinia mCherry: -15.7%; HCMV inh: -37.9; Vaccinia Venus: -6.2%

What do the screens show for `O=C(c1ccc(S(=O)(=O)N2CCc3ccccc3C2)cc1)N1CCCCC1`?
FMDV inh: -23.5%; HCMV inh: -62.4*

Results for Cc1ccccc1NC(=O)c1ccc2c(c1)OCCO2 ?
FMDV inh: 0.0%; Marburg entry inh: 27.8%; Lassa entry inh: 28.8%; HCMV inh: 24.5; Vaccinia Venus: -15.7%
